Test results from PubChem BioAssay AID1159580 (chemical genetic matrix, 2015).
Several values for one entry are separate records, joined by “and”; a condition that tells them apart may be missing. Identical values can stand only once. Out of some 5,500 compounds screened, about 2,000 (36%) were called active. Roughly 18% stayed inconclusive and do not appear here. Cut-off read from the data, not from the text of the source: active = normalized growth mostly below about 0.91 (no sharp cut-off); inconclusive = no clear call, values can overlap the other calls; inactive = mostly above about 0.92. The list shows a part of the results.

Test: chemical genetic growth profiling, strain panel (AID 1159580);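 note: tested at 20 µM; growth read once vehicle control cultures reached saturation at 30 °C; 1 = growth at the plate median or of vehicle wells; lower values mean less growth of the strain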
Conditions: S. cerevisiae deletion strains, growth OD

Measured: normalized growth

CNC(C)C(O)c1ccccc1 (stereo not drawn)
inactive: locus YAL013W, strain DEP1, hits give low values 1 | locus YAL021C, strain ccr4, hits give low values 1.02 | locus YAL026C, strain drs2, hits give low values 0.997 | locus YAL030W, strain snc1, hits give low values 1.01 | locus YBL061C, strain skt5, hits give low values 1 | locus YBR009C, strain hhf1, hits give low values 0.993 | locus YBR021W, strain FUR4, hits give low values 1.01 | locus YBR023C, strain chs3, hits give low values 1.01 | locus YBR171W, strain sec66, hits give low values 1.02 | locus YBR229C, strain ROT2, hits give low values 1 | locus YBR231C, strain swc5, hits give low values 1.02 | locus YBR279W, strain paf1, hits give low values 1.01 | locus YCL011C, strain gbp2, hits give low values 1.01 | locus YCL016C, strain dcc1, hits give low values 1 | locus YCL029C, strain bik1, hits give low values 1.02 | locus YCL061C, strain MRC1, hits give low values 1.02 | locus YCL069W, strain vba3, hits give low values 1.02 | locus YCR088W, strain abp1, hits give low values 1.02 | locus YDL005C, strain med2, hits give low values 1.02 | locus YDL035C, strain GPR1, hits give low values 1.01 | locus YDL040C, strain nat1, hits give low values 1.01 | locus YDL074C, strain BRE1, hits give low values 1.02 | locus YDL101C, strain DUN1, hits give low values 1 | locus YDL134C, strain PPH21, hits give low values 1.01 | locus YDL185W, strain tfp1, hits give low values 1.01 | locus YDL192W, strain arf1, hits give low values 1.03 | locus YDR001C, strain nth1, hits give low values 1.01 | locus YDR069C, strain doa4, hits give low values 1.02 | locus YDR101C, strain arx1, hits give low values 1.03 | locus YDR137W, strain rgp1, hits give low values 1.03 | locus YDR150W, strain NUM1, hits give low values 1 | locus YDR159W, strain sac3, hits give low values 0.99 | locus YDR162C, strain NBP2, hits give low values 1 | locus YDR195W, strain ref2 0.995 | locus YDR297W, strain sur2, hits give low values 1.01 | locus YDR318W, strain mcm21, hits give low values 1.02 | locus YDR334W, strain swr1, hits give low values 1.02 | locus YDR335W, strain msn5, hits give low values 1.01 | locus YDR388W, hits give low values 1.02 | locus YDR392W, strain spt3, hits give low values 1 | locus YDR502C, strain sam2, hits give low values 1.02 | locus YEL003W, strain gim4, hits give low values 1.02 | locus YEL037C, strain rad23, hits give low values 1.01 | locus YEL061C, strain CIN8 (second series), hits give low values 1.02 | locus YEL061C, strain CIN8, hits give low values 1 | locus YER015W, strain faa2, hits give low values 1.02 | locus YER016W, strain bim1, hits give low values 1.01 | locus YER110C, hits give low values 1.04 | locus YER111C, strain swi4, hits give low values 1.01 | locus YER155C, strain BEM2 (second series), hits give low values 1.02 | locus YER155C, strain BEM2, hits give low values 1 | locus YER167W, strain BCK2, hits give low values 1 | locus YFR010W, strain ubp6, hits give low values 1.03 | locus YGL078C, strain dbp3, hits give low values 1.03 | locus YGL086W, strain mad1, hits give low values 1 | locus YGL167C, strain pmr1, hits give low values 1.02 | locus YGL173C, strain kem1, hits give low values 1.01 | locus YGL227W, strain vid30, hits give low values 1.01 | locus YGL240W, strain doc1, hits give low values 1.04 | locus YGL248W, strain PDE1, hits give low values 1.01 | locus YGL253W, strain hxk2, hits give low values 1.01 | locus YGR078C, strain PAC10, hits give low values 1.01 | locus YGR135W, strain pre9, hits give low values 1.03 | locus YGR252W, strain gcn5, hits give low values 1.01 | locus YHR013C, strain ard1, hits give low values 1.02 | locus YHR027C, strain rpn1, hits give low values 1.02 | locus YHR030C, strain SLT2, hits give low values 1 and 1.02 | locus YHR079C, strain IRE1 (second series), hits give low values 1.02 | locus YHR079C, strain IRE1, hits give low values 1.04 | locus YHR094C, strain hxt1, hits give low values 1.03 | locus YHR129C, strain ARP1, hits give low values 1 | locus YHR142W, strain chs7, hits give low values 1.02 | locus YHR200W, strain rpn10, hits give low values 1.02 | locus YIL066C, strain RNR3, hits give low values 1 | locus YIL073C, strain SPO22, hits give low values 1.06 | locus YIL125W, strain kgd1, hits give low values 1.02 | locus YIR030C, strain dcg1, hits give low values 1.02 | locus YJL092W, strain hpr5, hits give low values 1.01 | locus YJL095W, strain BCK1 (second series), hits give low values 1.01 | locus YJL095W, strain BCK1, hits give low values 0.99 and 0.983 | locus YJL115W, strain asf1, hits give low values 1.03 | locus YJL129C, strain trk1, hits give low values 1.03 | locus YJL134W, strain LCB3, hits give low values 1 | locus YJL154C, strain vps35, hits give low values 1.01 | locus YJL164C, strain tpk1, hits give low values 1.01 | locus YJL166W, strain qcr8, hits give low values 1.03 | locus YJL168C, strain set2, hits give low values 1.02 | locus YJL187C, strain SWE1 (second series), hits give low values 1
